In PubChem BioAssay (EPA / NIEHS) one finds AC50 and outcome data, which are given here for 15 compounds.

Structures are written as SMILES. Results filed as inconclusive are left out. Active and inactive are the calls of the source. The calls were made as follows: active = hit-call score of the fitted dose curve at least 0.9, where 1 is the maximum; inconclusive = response in the unintended direction; inactive = score below 0.9.

Chain of human Serotonin, 5-Hydroxytryptamine Receptor 6 (5HT6), HTR6 (gene 3362) (P50406 whole entry, looked up): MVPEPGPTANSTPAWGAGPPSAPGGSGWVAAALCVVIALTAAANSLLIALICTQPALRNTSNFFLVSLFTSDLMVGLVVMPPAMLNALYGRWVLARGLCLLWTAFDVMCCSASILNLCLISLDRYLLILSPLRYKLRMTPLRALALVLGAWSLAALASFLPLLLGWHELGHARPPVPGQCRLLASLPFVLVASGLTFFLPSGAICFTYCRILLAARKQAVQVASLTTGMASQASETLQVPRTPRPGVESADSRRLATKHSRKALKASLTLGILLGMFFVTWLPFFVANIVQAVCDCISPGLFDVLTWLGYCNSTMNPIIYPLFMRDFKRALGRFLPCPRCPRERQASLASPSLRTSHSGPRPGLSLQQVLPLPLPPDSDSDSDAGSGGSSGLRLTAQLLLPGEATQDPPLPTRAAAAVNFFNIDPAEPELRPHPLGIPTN
Chain of guinea pig Opioid, Kappa 1 Receptor (OpiateK), OPRK1 (gene 100135587) (P41144 whole entry, looked up): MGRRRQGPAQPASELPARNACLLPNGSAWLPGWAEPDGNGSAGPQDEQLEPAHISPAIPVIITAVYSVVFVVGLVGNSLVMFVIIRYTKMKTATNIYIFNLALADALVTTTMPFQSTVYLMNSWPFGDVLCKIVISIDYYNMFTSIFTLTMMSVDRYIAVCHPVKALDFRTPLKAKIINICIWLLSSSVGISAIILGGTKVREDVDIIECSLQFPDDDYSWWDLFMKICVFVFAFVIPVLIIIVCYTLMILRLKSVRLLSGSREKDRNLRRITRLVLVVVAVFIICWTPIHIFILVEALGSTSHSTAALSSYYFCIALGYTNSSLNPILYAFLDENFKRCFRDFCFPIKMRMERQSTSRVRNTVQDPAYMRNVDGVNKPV
Chain of human Serotonin, 5-Hydroxytryptamine Receptor 7 (5HT7), HTR7 (gene 3363) (P34969 whole entry, looked up): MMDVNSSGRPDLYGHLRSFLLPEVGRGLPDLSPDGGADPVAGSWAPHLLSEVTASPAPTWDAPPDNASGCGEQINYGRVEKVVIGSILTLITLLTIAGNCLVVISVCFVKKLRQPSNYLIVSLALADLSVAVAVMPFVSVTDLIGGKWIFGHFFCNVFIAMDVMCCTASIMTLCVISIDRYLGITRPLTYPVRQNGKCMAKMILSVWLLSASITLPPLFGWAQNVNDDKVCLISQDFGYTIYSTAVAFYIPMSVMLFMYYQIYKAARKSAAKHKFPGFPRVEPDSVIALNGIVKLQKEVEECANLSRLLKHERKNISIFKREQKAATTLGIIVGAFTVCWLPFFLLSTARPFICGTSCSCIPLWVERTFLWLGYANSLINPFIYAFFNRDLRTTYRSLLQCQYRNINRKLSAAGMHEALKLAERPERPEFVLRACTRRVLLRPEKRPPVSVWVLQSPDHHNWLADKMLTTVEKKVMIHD
Chain of human Adenosine A2a Receptor (AdoRA2a), ADORA2A (gene 135) (P29274 whole entry, looked up): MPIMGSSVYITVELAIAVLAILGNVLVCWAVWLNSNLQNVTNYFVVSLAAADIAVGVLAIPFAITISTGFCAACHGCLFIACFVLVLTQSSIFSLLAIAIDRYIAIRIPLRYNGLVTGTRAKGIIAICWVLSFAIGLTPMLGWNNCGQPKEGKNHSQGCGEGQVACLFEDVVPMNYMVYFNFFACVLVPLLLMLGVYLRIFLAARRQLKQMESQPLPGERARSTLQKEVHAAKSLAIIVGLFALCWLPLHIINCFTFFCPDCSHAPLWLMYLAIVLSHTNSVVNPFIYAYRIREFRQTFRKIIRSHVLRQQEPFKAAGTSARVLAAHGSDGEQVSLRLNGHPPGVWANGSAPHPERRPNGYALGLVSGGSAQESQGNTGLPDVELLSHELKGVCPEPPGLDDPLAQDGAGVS

The target of the first test is guinea pig Opioid, Kappa 1 Receptor (OpiateK), OPRK1 (gene 100135587) (UniProt P41144). Put plainly: NVS_GPCR_gOpiateK: NovaScreen (NVS) G Protein-Coupled Receptor Assay for guinea pig Opioid, Kappa 1 Receptor (OpiateK) (AID 2283252).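 Also: radioligand displacement from kappa opioid receptor in guinea pig cerebellar membranes; active means reduced radioligand binding relative to DMSO.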 In a few lines:
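Guinea pig cerebellar membranes were incubated with a radioligand for 2 h after compound addition; bound radioactivity was read by filter-based scintillation counting. Loss of specific binding relative to DMSO baseline defined activity; primary screen at 25 uM in duplicate.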
`CCC(=O)C(CC(C)N(C)C)(c1ccccc1)c1ccccc1` (stereo not given): the AC50 was 1.42 µM (active).
For the compound `Cn1sc(Cl)cc1=O`, the call was inactive.
For the compound `CC(=O)[O][Hg][c]1ccccc1`, the AC50 is 31.4 µM (active).
The same measure, in the same setting: then `C=C(C)C(=O)[O][Sn]([CH2]CCC)([CH2]CCC)[CH2]CCC`, with 16.9 µM (active); and `Clc1ccc(C2(Cn3cncn3)CC(Br)CO2)c(Cl)c1` (stereo not given), with 11.8 µM (active).

The target in another test is human Serotonin, 5-Hydroxytryptamine Receptor 6 (5HT6), HTR6 (gene 3362) (UniProt P50406). The test can be described thus: NVS_GPCR_h5HT6: NovaScreen (NVS) G Protein-Coupled Receptor Assay for human Serotonin, 5-Hydroxytryptamine Receptor 6 (5HT6) (AID 2283253). Here is the method:
NVS_GPCR_h5HT6 is a biochemical, single-readout assay that uses extracted gene-proteins from HEK293 in a cell-free assay. Measurements were taken 1 hour after chemical dosing in a 96-well plate.NVS_GPCR_h5HT6 is one of one assay component(s) measured or calculated from the NVS_GPCR_h5HT6 assay. It is designed to make measurements of radioligand binding, a form of binding reporter, as detected with scintillation counting signals by Filter-based radiodetection technology.Data from the assay component NVS_GPCR_h5HT6 was analyzed into 1 assay endpoint. This assay endpoint, NVS_GPCR_h5HT6, was analyzed in the positive analysis fitting direction relative to DMSO as the negative control and baseline of activity. Using a type of binding reporter, loss-of-signal activity can be used to understand changes in the binding as they relate to the gene HTR6. Furthermore, this assay endpoint can be referred to as a primary readout, because the performed assay has only produced 1 assay endpoint. To generalize the intended target to other relatable targets, this assay endpoint is annotated to the gpcr intended target family, where the subfamily is rhodopsin-like receptor.
(§1) Binding assays used specific radioligands (tritiated, iodinated) with non-radioactive competitive displacement ligands in agonist or antagonist protocols (as indicated) and various reference compounds and inhibitors to titrate specific binding to receptors and transporters. Most enzyme assays (CYPs, kinases, phosphatases, proteases, HDACs) used recombinant protein and specific substrates (fluorescence mostly, some colorimetric and radioactive) and inhibitors, followed by a biochemical separation of substrate and product. All assays for the biochemical HTS were initially run in duplicate at a single concentration (10 uM for CYP450 assays and 25 uM for all others). […] Each assay was run with positive and negative controls, and concurrent controls on every plate. The follow-up (secondary) screen tested active chemical-pairs in concentration series, as well as a few additional assays not tested in the primary screen, some selected negative inactives, and several cases re-run in the concentration series for confirmatory purposes.
Consider `CCC(=O)C(CC(C)N(C)C)(c1ccccc1)c1ccccc1` (stereo not given), for which the AC50 is 18.1 µM (active).
Consider `Cn1sc(Cl)cc1=O`, for which the compound was classed as inactive.
Turning to `CC(=O)[O][Hg][c]1ccccc1`, the AC50 is 1.32 µM (active).
The same measure, in the same setting: in the case of `C=C(C)C(=O)[O][Sn]([CH2]CCC)([CH2]CCC)[CH2]CCC` it was 4.82 µM (active).

For another test, the target named is human Adenosine A1 Receptor (AdoRA1), ADORA1 (gene 134) (UniProt P30542). The test can be described thus: NVS_GPCR_hAdoRA1: NovaScreen (NVS) G Protein-Coupled Receptor Assay for human Adenosine A1 Receptor (AdoRA1) (AID 2283254). On the procedure: NVS_GPCR_hAdoRA1 is a biochemical, single-readout assay that uses extracted gene-proteins from Human cortical membranes in a tissue-based cell-free assay. Measurements were taken 1 hour after chemical dosing in a 96-well plate.NVS_GPCR_hAdoRA1 is one of one assay component(s) measured or calculated from the NVS_GPCR_hAdoRA1 assay. It is designed to make measurements of radioligand binding, a form of binding reporter, as detected with scintillation counting signals by Filter-based radiodetection technology.Data from the assay component NVS_GPCR_hAdoRA1 was analyzed into 1 assay endpoint. This assay endpoint, NVS_GPCR_hAdoRA1, was analyzed in the positive analysis fitting direction relative to DMSO as the negative control and baseline of activity. Using a type of binding reporter, loss-of-signal activity can be used to understand changes in the binding as they relate to the gene ADORA1. Furthermore, this assay endpoint can be referred to as a primary readout, because the performed assay has only produced 1 assay endpoint. To generalize the intended target to other relatable targets, this assay endpoint is annotated to the gpcr intended target family, where the subfamily is rhodopsin-like receptor.
Chain of human Adenosine A1 Receptor (AdoRA1), ADORA1 (gene 134) (P30542 whole entry, looked up): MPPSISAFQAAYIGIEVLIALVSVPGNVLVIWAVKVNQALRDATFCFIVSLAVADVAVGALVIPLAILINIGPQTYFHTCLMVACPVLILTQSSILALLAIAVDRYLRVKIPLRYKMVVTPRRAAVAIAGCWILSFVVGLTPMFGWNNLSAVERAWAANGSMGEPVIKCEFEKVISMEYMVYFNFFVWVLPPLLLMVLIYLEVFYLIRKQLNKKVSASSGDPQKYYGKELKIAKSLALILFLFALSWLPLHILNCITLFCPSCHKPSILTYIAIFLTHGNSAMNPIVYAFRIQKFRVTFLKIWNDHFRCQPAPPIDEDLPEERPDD
as §1, with “The follow-up (secondary) screen tested active chemical-pairs in concentration series, as well as a few additional assays not tested in the primary screen, some selected negative inactives, and several cases re-run in the concentration series for confirmatory purposes.” left out
`CCNc1nc(NC(C)(C)C)nc(SC)n1`: the AC50 was 17.8 µM (active).
Regarding `CC(=O)[O][Hg][c]1ccccc1`, the AC50 is 25 µM (active).
The same measure, in the same setting: in the case of `C=C(C)C(=O)[O][Sn]([CH2]CCC)([CH2]CCC)[CH2]CCC` it was 25 µM (active).

The next test has as its target human Serotonin, 5-Hydroxytryptamine Receptor 7 (5HT7), HTR7 (gene 3363) (UniProt P34969). The test can be described thus: NVS_GPCR_h5HT7: NovaScreen (NVS) G Protein-Coupled Receptor Assay for human Serotonin, 5-Hydroxytryptamine Receptor 7 (5HT7) (AID 2283255).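 Also: hits reduce specific radioligand binding relative to DMSO.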 In a few lines: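 Radioligand displacement on membranes from CHO cells expressing human 5HT7, 1 h incubation, filter-based scintillation counting. Primary screen used a single 25 uM concentration in duplicate; actives were followed up in concentration series.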
As to `CCC(=O)C(CC(C)N(C)C)(c1ccccc1)c1ccccc1` (stereo not given), the AC50 was 3.59 µM (active).
`CCOP(=S)(OCC)Oc1nc(Cl)c(Cl)cc1Cl`: the outcome was inactive.
Turning to `O=C(O)C(F)(F)C(F)(F)C(F)(F)C(F)(F)C(F)(F)C(F)(F)C(F)(F)C(F)(F)C(F)(F)C(F)(F)F`, the AC50 was 12.9 µM (active).
The same measure, in the same setting: in the case of `CCN1CCC2(CC1)COc1cc3c(cc12)N(C(=O)c1ccc(-c2ccc(-c4nnc(C)o4)cc2C)cc1)CC3` it was 23.4 µM (active).
For the compound `CC(=O)[O][Hg][c]1ccccc1`, the AC50 was 0.577 µM (active).
Turning to `C=C(C)C(=O)[O][Sn]([CH2]CCC)([CH2]CCC)[CH2]CCC`, the AC50 was 0.499 µM (active).
As for `COc1cc(-c2ccc(N)c(OC)c2)ccc1N`, the compound was classed as inactive.
With `CC(C)(C)CC(C)(C)c1ccc(O)cc1`, the AC50 is 34.1 µM (active).
The same measure, in the same setting: in the case of `O=C1C2(Cl)C3(Cl)C4(Cl)C(Cl)(Cl)C5(Cl)C3(Cl)C1(Cl)C5(Cl)C24Cl` (stereo not given) it was 1.04 µM (active).

For a further test, the target named is human Adenosine A2a Receptor (AdoRA2a), ADORA2A (gene 135) (UniProt P29274). The test can be described thus: NVS_GPCR_hAdoRA2a: NovaScreen (NVS) G Protein-Coupled Receptor Assay for human Adenosine A2a Receptor (AdoRA2a) (AID 2283256). In a few lines:
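Radioligand displacement on HEK293-derived membrane protein, cell-free; filter-based scintillation counting 1.5 hours after dosing, loss of signal vs DMSO. Single-point duplicate screen at 25 uM, actives retested in concentration series.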
For `CCNc1nc(NC(C)(C)C)nc(SC)n1`, the AC50 was 17.4 µM (active).
Regarding `Oc1c(I)cc(I)cc1I`, the outcome was inactive.
Consider `COP(=S)(OC)Oc1ccc(Sc2ccc(OP(=S)(OC)OC)cc2)cc1`, for which the AC50 is 17.1 µM (active).
On the same count and under the same terms, then `O=C(O)C(F)(F)C(F)(F)C(F)(F)C(F)(F)C(F)(F)C(F)(F)C(F)(F)C(F)(F)C(F)(F)C(F)(F)F`, with 2.43 µM (active); and `CC(=O)[O][Hg][c]1ccccc1`, with 6.98 µM (active); and `C=C(C)C(=O)[O][Sn]([CH2]CCC)([CH2]CCC)[CH2]CCC`, with 6.84 µM (active).
Consider `COS(=O)(=O)c1ccc(C)cc1`, for which the compound was classed as inactive.
Take `CC(C)(C)CC(C)(C)c1ccc(O)cc1`: the compound was called inactive.
As to `O=C1C2(Cl)C3(Cl)C4(Cl)C(Cl)(Cl)C5(Cl)C3(Cl)C1(Cl)C5(Cl)C24Cl` (stereo not given), the AC50 is 0.11 µM (active).

As a reminder, the AC50 is the concentration giving half of the maximal activity seen.
